KCNQ2 inh: KCNQ2 (rat) channel inhibition. CHO-K1 KCNQ2, FluxOR thallium flux, 20 min; stronger effect = lower value. O88943. AID 2156. actives 1.1% (n = 310,000). B-score at 10 µM;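 active = fluorescence ratio B-score at most minus 3 library SDs, with starting brightness B-score within 2 library SDs, cut at about -5.5 in these data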
KCNQ2 enhance: KCNQ2 (rat) channel potentiation; O88943; CHO-K1 KCNQ2, FluxOR thallium flux fluorescence; stronger effect = higher value; B-score at 10 µM; actives 0.54% (n = 310,000);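 active = fluorescence ratio B-score at least 3 SD of library B-scores, with initial fluorescence B-score within 3 of them, cut at about 5.3 in these data; same plate scores as AID 2156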;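 note: B-score of peak minus minimum over baseline fluorescence ratio after K+ and Tl+ stimulus; positive B-score means potentiation of KCNQ2 with more thallium influx and brighter signal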
Kir21 conf inh: confirmation of mouse Kir2.1 potassium channel inhibitors | shares compounds with KCNQ2 enhance | Kir2.1-expressing cells, FluxOR thallium flux fluorescence; stronger effect = lower value | Tl flux remaining, % of negative control (stronger effect = lower value), % at 10 µM | actives 41% (n = 2,300) | AID 2032;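 active = Primary-screen hit whose thallium flux fell at least 3 control SD below untreated wells in both duplicates, with normal baseline fluorescence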;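 note: 0% = blank wells without stimulus and 100% = stimulated no-compound controls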
Target sequence (P35561 whole entry, looked up): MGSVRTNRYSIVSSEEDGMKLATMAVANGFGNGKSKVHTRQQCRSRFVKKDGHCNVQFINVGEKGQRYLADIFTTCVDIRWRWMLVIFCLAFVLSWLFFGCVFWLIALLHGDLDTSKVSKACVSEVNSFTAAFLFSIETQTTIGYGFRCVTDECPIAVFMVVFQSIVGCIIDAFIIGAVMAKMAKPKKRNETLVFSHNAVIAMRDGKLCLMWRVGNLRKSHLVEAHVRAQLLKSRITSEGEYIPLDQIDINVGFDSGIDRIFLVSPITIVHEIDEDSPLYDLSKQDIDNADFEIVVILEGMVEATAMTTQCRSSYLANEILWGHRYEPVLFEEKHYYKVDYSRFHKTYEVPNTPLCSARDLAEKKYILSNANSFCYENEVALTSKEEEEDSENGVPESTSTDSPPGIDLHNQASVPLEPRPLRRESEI
HEK293 Tl flux: parental HEK293 activity in Kir2.1 inhibitor counter-screen; shares compounds with KCNQ2 enhance; parental HEK293 cells, FluxOR thallium flux fluorescence; 0% = unstimulated blank wells; FluxOR signal as % of negative control (100 = no effect), % at 10 µM; actives 19% (n = 2,300); AID 2105;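 active = dye signal at least 3 control SD above or below untreated wells in both duplicates, raw fluorescence within 3, either direction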;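 note: percent is based on the flux ratio of peak minus minimum fluorescence over baseline F0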
CHO-K1 ctr: parental CHO-K1 activity in KCNQ2 potentiator counter-screen; shares compounds with KCNQ2 enhance; parental CHO-K1 cells, FluxOR thallium flux fluorescence; zero = vehicle mean+3SD, 100% = vehicle-minus-blank window; activity increase over 3SD of controls, % at 10 µM; actives 43% (n = 1,200);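 active = signal rise of at least 3 SD above the untreated control mean, in both duplicate wells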;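 note: counter screen of KCNQ2 potentiator hits so any rise reflects channel-independent effects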
KCNQ1 pot spec: human KCNQ1 counter-target activity of KCNQ2 potentiators; CHO KCNQ1 stable, FluxOR thallium flux fluorescence; beyond 3SD, as % of vehicle-control signal; activation over 3SD threshold, % at 10 µM; shares compounds with KCNQ2 enhance; actives 28% (n = 1,200);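 active = fluorescence ratio rise of at least 3 SD of vehicle wells above their mean, in both replicate wells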;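 note: 0% = vehicle mean plus 3 SD and 100% = vehicle minus unstimulated blank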
KCNQ2 pot conf: confirmation of rat KCNQ2 potassium channel potentiators | shares compounds with KCNQ2 enhance | CHO-KCNQ2 cells, FluxOR thallium flux fluorescence | potentiation, less the hit threshold, % at 10 µM | actives 68% (n = 1,200) | AID 2287;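 active = fluorescence ratio rising 3 SD or more over the vehicle control mean in both replicates, plus primary screen hit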;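 note: peak minus minimum thallium fluorescence divided by baseline after K/Tl stimulus; 0% = vehicle mean plus 3 SD and 100% = vehicle minus unstimulated blank difference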
Kir21 spec: tests whether KCNQ2 potentiators also affect mouse Kir2.1 | shares compounds with KCNQ2 enhance | HEK293 Kir2.1, FluxOR thallium flux fluorescence | activity over 3SD threshold, % at 10 µM | actives 2% (n = 1,200) | AID 2345;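 active = fluorescence ratio rise of at least 3 SD above the vehicle-control mean, seen in both replicates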;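 note: 0% = vehicle mean plus 3 SD and 100% = vehicle minus no-stimulus blank window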
KCNQ2 W236L pot: rat KCNQ2 W236L mutant potentiation by KCNQ2 potentiators | actives 10% (n = 940) | current increase over 3SD of negative controls (%), stronger effect = higher value, % at 25 µM | shares compounds with KCNQ2 enhance | CHO KCNQ2-W236L, automated patch clamp current;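 active = current increase at least 3 SD of the untreated controls above them in both duplicate recordings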
* hit, by the source's call; i = inactive; . = not tested or not shown. Shown are actives, neighbours in structure and some others; about 1.6% of the full set was active somewhere.

SMILES | KCNQ2 inh | KCNQ2 enhance | Kir21 conf inh | HEK293 Tl flux | others
COc1ccc(C[C@H]2CN3C(=NC[C@@H]3Cc3ccc(O)cc3)N2C[C@H](C)NC(=O)c2ccc(C)c(Br)c2)cc1 | i | . | 48%* | i
CC(NC(=O)C1CCCC1)c1ccc(Br)cc1 (centres undefined) | i | 7.1* | i | i | CHO-K1 ctr=-21;KCNQ1 pot spec=28*;KCNQ2 pot conf=9.0*;Kir21 spec=-28;KCNQ2 W236L pot=i
Cc1c(NC(=O)c2cccnc2Cl)c(=O)n(-c2ccccc2)n1C | i | . | . | .
COc1ccc(S(=O)(=O)N2CCC(C(=O)NCCC(=O)Nc3ccc(Cl)cc3)CC2)cc1 | i | . | . | .
Cc1ccc(Cn2c(=N)n(CC(O)COc3ccccc3)c3ccccc32)cc1 (centres undefined) | i | . | 32%* | i
Cc1ccc(-c2nnc(OCc3nc4ccccc4n3C)c3ccccc23)cc1 | i | 0.98 | . | .
CCOC(=O)c1c(CSc2ccc(CC)cc2)oc2ccc(O)c(CN(C)C)c12 | -5.8* | -5.8 | 16%* | i
CN1CCC(=C(c2ccccc2)c2ccc(Br)cc2)CC1 | i | . | 38%* | i
CSc1ccc(CN2CCC(CO)(CCOc3ccccc3)CC2)cc1 | i | 0.62 | 42%* | i
O=C(Cn1c2c(c(-c3ccccc3)cc1=O)CCCC2)N1CCCCCC1 | i | 8.4* | i | i | CHO-K1 ctr=34*;KCNQ1 pot spec=19*;KCNQ2 pot conf=12*;Kir21 spec=-32;KCNQ2 W236L pot=i
COc1ccc(-c2cc(C(=O)Nc3ccc(Cl)cc3Cl)c3ccccc3n2)cc1OC | i | . | . | .
CCOc1ccc(/C=C/[N+](=O)[O-])c2ccccc12 | i | . | i | i
CC1CCN(C(=O)c2cc(F)c(F)cc2Cl)CC1 | i | . | . | .
Cc1ccc(C2Cc3cc(O)c(O)cc3CN2)cc1 (centres undefined) | i | . | 28%* | 62%*
Cc1ccc(C(=O)CSc2nc(C(C)C)nc3ccccc23)cc1 | i | 3.9 | . | .
Cn1ccnc1COc1ccc(C=O)cc1 | i | 1.1 | . | .
CN(C)S(=O)(=O)c1ccc(N2CCCC2)c(C(=O)NNC(=O)COc2ccccc2Cl)c1 | i | . | . | .
O=C(COc1ccccc1F)NCc1nc2ccccc2[nH]1 | i | . | . | .
Cc1nc(COC(=O)c2c(C)nn(-c3ccccc3)c2C)cs1 | i | . | . | .
O=C(CSc1nc(-c2ccco2)cc(C(F)(F)F)n1)N1CCSCC1 | i | 12* | i | i | CHO-K1 ctr=-3;KCNQ1 pot spec=68*;KCNQ2 pot conf=34*;Kir21 spec=-36;KCNQ2 W236L pot=i
Cc1cc(C)n(C(=O)c2c([N+](=O)[O-])c(C)nn2C)n1 | i | 0.67 | . | .
COc1ccc(Nc2ccc(Cl)nn2)cc1 | i | 0.66 | . | .
CCOC(=O)C1=C(c2ccccc2)NC(=O)NC1c1cc(Cl)c(O)c(OC)c1 (centres undefined) | i | . | . | .
CC(/C=N/NC(=O)CNc1n[nH]c(=O)[nH]c1=O)c1ccccc1 (centres undefined) | i | 0.36 | . | .
Cc1cccc(N2CC(C(=O)Nc3nccs3)CC2=O)c1C (centres undefined) | i | 0.25 | . | .
SMILES | KCNQ2 inh | KCNQ2 enhance | Kir21 conf inh | HEK293 Tl flux | others
CC(C)CC1Nc2ncnc(N3CCN(c4ccccc4)CC3)c2N(Cc2ccc(Cl)cc2)C1=O (centres undefined) | i | . | . | .
C/C(N)=C(/C#N)C(=O)CSc1nc2ccccc2n1CC(C)C | i | 1.5 | . | .
O=C(Cc1ccc(F)cc1)Nc1ccccc1N1CCCC1 | i | 11* | 59%* | i | CHO-K1 ctr=2.5*;KCNQ1 pot spec=-10;KCNQ2 pot conf=48*;Kir21 spec=-81;KCNQ2 W236L pot=i
N#C/C(=C\c1c(N2CCC(C(N)=O)CC2)nc2ccccn2c1=O)S(=O)(=O)c1ccc(Cl)cc1 | i | . | . | .
O=C(OCc1ccc([N+](=O)[O-])cc1)c1ccc(N2CCCC2)c([N+](=O)[O-])c1 | i | . | . | .
CCCCNc1cc(C)nc(NCc2ccccc2)n1 | i | . | 15%* | i
CC(C)c1ccc(/C=C(\NC(=O)c2ccccc2)C(=O)NCCCn2ccnc2)cc1 | i | 0.05 | . | .
CC(C)(C)OC(=O)NCCc1nnc(SCc2ccc(Cl)cc2Cl)o1 | -5.9* | -5.9 | 34%* | i
C=CCn1c(=S)[nH]c2sc3c(c2c1=O)CCC3 | i | 2.5 | . | .
O=[N+]([O-])c1cc2c(cc1C=Nc1ccccc1)OCO2 | i | . | . | .
OCCNCCNCc1ccccc1OCc1ccccc1 | i | . | . | .
Cc1cc2ccccn2c1C(=O)c1ccncc1 | i | 1.3 | . | .
O=C(NCCO)C(=O)NCC1OCCCN1S(=O)(=O)c1cc(F)ccc1F (centres undefined) | i | . | . | .
Cc1nnc(SCC(=O)Nc2nccs2)o1 | i | 1.3 | . | .
C/C=C(\C)C(=O)NCCN1C2=NC[C@H](Cc3ccccc3)N2C[C@@H]1Cc1ccc(OC)cc1 | i | 0.09 | . | .
Oc1ccc(C2=NN(c3ccccc3)C(c3ccc(F)cc3)C2)cc1 (centres undefined) | i | 12* | i | i | CHO-K1 ctr=3.9*;KCNQ1 pot spec=-14;KCNQ2 pot conf=-16;Kir21 spec=-25
Cc1ccc(/C=C/C(=O)c2ccc(C)cc2)cc1 | i | . | . | .
COc1ccc(F)cc1S(=O)(=O)N1CCN(c2ccccn2)CC1 | i | . | . | .
NC(=O)C1CCN(C(=O)c2cc3c(s2)CCCC3)CC1 | i | . | i | i
CCn1c(CNc2ccc(Cl)cc2)nnc1SCc1ccccc1 | i | . | 63%* | i
Cc1ccc(Cl)cc1N1CCN(C(=O)CCCn2c(=O)c3cccn3c3cccnc32)CC1 | i | . | . | .
O=C(Nc1ccc(Cl)c(S(=O)(=O)N2CCOCC2)c1)c1ccccc1-c1ccc(C(F)(F)F)cc1 | i | . | . | .
CCOC(=O)c1csc(N/N=C2\CCCc3ccccc32)n1 | i | 5.5* | i | i | CHO-K1 ctr=22*;KCNQ1 pot spec=-13;KCNQ2 pot conf=-10;Kir21 spec=-43;KCNQ2 W236L pot=i
CCN(CC)Cc1nc2c(c(=O)[nH]1)C(CC)(CC)Cc1ccccc1-2 | i | . | . | .
Cn1c(=O)c(/C=C/c2ccccc2)nc2ccccc21 | i | . | . | .
CCc1cccc(C)c1NC(=O)CC1Oc2ccc(C)cc2NC1=O (centres undefined) | i | 0.16 | . | .
Cn1c(=S)[nH]c2scc(-c3cccs3)c2c1=O | i | 19* | i | 465%* | CHO-K1 ctr=119*;KCNQ1 pot spec=-12;KCNQ2 pot conf=88*;Kir21 spec=-2;KCNQ2 W236L pot=i
O=C(Cn1ncn2c(cc3sccc32)c1=O)NC1CCCC1 | i | 0.04 | . | .
O=C(Cn1nnc(-c2ccccc2)n1)N1CCCCC1 | i | 1.5 | . | .

Assay outcomes deposited in PubChem BioAssay by Johns Hopkins Ion Channel Center.
